Results: PubChem BioAssay AID743320 (Broad Institute, 2014)
Entries with a potency or affinity are not part of this list. Active and inactive are the calls of the source.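 The calls were made as follows: active = signal drop whose fitted half-maximal potency is at most twice the top valid dose tested; inconclusive = flat curve inhibiting 30 to 70 percent, or a poor fit; inactive = the rest.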

target: Endoplasmic reticulum aminopeptidase 2 (Homo sapiens) (UniProt Q6P179); assay: ERAP2 aminopeptidase inhibitors, dose response, selectivity assay for selective ERAP1 modulator project, biochemical, fluorescence plate reader, cherry-picked, set 2 (AID 743320); settings: recombinant ERAP2, Arg-AMC fluorescence, 1 h; series mostly up to 11 µM; activity change, negative = inhibition: at the top concentration
Sequence (Q6P179 whole entry, looked up): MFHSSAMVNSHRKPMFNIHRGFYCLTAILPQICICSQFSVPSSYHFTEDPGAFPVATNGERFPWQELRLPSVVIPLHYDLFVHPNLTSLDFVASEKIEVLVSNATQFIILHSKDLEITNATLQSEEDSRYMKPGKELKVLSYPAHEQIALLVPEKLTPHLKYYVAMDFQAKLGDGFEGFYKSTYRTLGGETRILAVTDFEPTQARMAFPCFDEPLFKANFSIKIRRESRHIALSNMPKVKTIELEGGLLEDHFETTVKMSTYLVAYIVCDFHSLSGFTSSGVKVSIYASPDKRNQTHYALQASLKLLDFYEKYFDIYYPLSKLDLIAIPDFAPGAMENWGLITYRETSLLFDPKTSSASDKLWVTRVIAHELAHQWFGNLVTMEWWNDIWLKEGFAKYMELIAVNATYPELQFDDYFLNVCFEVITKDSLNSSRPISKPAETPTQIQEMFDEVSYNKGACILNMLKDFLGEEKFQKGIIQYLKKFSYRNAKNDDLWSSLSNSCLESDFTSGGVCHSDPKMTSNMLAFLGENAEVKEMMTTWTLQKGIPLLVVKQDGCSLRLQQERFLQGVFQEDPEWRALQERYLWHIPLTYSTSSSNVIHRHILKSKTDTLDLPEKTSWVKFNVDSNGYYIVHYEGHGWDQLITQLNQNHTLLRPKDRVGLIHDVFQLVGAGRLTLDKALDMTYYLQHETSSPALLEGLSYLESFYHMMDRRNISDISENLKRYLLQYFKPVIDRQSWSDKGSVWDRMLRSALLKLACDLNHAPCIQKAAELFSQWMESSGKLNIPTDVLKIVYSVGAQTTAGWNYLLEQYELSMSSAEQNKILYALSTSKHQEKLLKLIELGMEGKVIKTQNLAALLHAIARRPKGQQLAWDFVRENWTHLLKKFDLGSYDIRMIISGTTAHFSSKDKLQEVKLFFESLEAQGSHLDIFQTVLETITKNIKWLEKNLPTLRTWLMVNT

SMILES	activity change, negative = inhibition
N#Cc1c(N2CCNCC2)nc(-c2ccco2)c2c1CCCC2	31.3% (inactive)
CCN(CCCl)c1cc(CN(C)C)cc(NC(=O)c2ccc(C(=O)Nc3cc(CN(C)C)cc(N(CC)CCCl)c3)cc2)c1	-8.9% (inactive)
Cc1cc(=O)oc2cc(OCC(=O)N3CCN(C(C)c4ccccc4)CC3)c(Cl)cc12 (stereo not drawn)	461% (inactive)
